# Compound activity as filed in PubChem.
# PG9 Ab binder = binders of HIV-1 gp120 antibody PG9, primary screen, biochemical, TR-FRET; hit rate 0.43% among 360,000; HIV-1 gp120 / PG9 antibody interaction; AID 624416, 2012; inhibition, % at 6.7 µM; TR-FRET gp120-PG9 antibody binding; in the data active = inhibition above about 8.5%
# proKLK7 act = proKLK7 zymogen activators, primary screen, biochemical, fluorescence intensity. hit rate 0.9% among 370,000. purified proKLK7, EDANS-DABCYL substrate fluorescence; 100% is mature enzyme control, 0% vehicle. activation, % at 7 µM. Kallikrein-7 (Homo sapiens), P49862;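 active = activation above the mean of all tested compounds plus 3 SD, computed per campaign excluding outliers beyond control limits, cut at about 13% in these data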
# PP5 primary = PP5 phosphatase inhibitors, primary screen, biochemical, fluorescence; inhibition, % at 6.7 µM; purified PP5c, OMFP substrate fluorescence; hit rate 0.18% among 320,000;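 active = inhibition above the campaign's mean inhibition across all tested compounds plus 3 SD, cut at about 9.5% in these data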;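 note: 0% = DMSO only and 100% = 100 µM cantharidin control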
# GASC-1 inh = inhibitors of GASC-1 histone demethylase, primary screen, biochemical, fluorescence, DELFIA europium. GST-JMJD2C(1-420) H3K9me3 demethylation. AID 2099, 2009. inhibition, % at 2.35 µM. Lysine-specific demethylase 4C (Homo sapiens), Q9H3R0. hit rate 0.069% among 330,000;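 active = more than half of a compound's replicate wells show inhibition beyond 50%, single wells judged on their own value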;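 note: signal counts dimethyl H3K9 product captured on neutravidin plate; 0% = median of DMSO wells and 100% = 0.3 times that DMSO median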
# Target sequence (Q9H3R0 1-420 limits assumed): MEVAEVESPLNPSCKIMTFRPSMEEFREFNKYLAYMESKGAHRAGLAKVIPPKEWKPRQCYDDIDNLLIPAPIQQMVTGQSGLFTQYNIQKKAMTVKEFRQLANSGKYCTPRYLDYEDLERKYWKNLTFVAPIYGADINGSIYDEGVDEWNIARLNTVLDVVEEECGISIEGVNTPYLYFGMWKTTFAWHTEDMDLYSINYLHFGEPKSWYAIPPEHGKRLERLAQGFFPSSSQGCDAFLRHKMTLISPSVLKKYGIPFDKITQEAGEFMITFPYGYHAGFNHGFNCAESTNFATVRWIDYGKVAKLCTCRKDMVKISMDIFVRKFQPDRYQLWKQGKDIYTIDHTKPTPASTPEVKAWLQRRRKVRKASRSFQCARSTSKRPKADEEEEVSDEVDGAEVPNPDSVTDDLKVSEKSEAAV
# NR1D1 modulator = modulators of Rev-erb alpha DNA binding, primary screen, biochemical, FITC-DNA, fluorescence polarization, uHTS; Nuclear receptor subfamily 1 group D member 1 (Homo sapiens), P20393; Rev-erbα–FITC-DNA binding, 90 min; activity, % at 10 µM; hit rate 0.79% among 370,000; AID 1259318, 2017;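 active = activity above about 14%, limit read from the data; passing the limit was not always enough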;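 note: 0% = DMSO wells with 35 nM protein and 100% = DMSO wells with 750 nM protein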
# PP1 counter = PP1-alpha phosphatase inhibitors, primary screen, counter-screen for PP5 inhibitor project, biochemical, fluorescence, OMFP substrate, single point; purified PP1alpha; inhibition, % at 6.7 µM; hit rate 0.9% among 320,000; AID 2235, 2010;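 active = inhibition above the mean inhibition of all tested compounds plus 3 SD, computed separately for each screening campaign, cut at about 15% in these data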
# proKLK7 act conf = proKLK7 zymogen activators, confirmation, biochemical, fluorescence intensity, triplicate; shares compounds with proKLK7 act; activation, % at 7 µM; hit rate 68% among 3,200; purified proKLK7, EDANS-DABCYL substrate fluorescence; scaled: vehicle 0, mature enzyme 100;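 active = activation, as change over the incubation, above the mean of all tested compounds plus 3 SD, cut at about 13% in these data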
# EDANS-DABCYL int = EDANS-DABCYL substrate optical interference, artefact control for kallikrein-7 zymogen activator project, biochemical, fluorescence intensity, high throughput. shares compounds with proKLK7 act. hit rate 80% among 3,200. AID 686952, 2013. activation, % at 7 µM. no enzyme, 4 h; solvent 0%, active enzyme control 100%;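 active = activation above the all-compound mean plus 3 SD, ignoring values outside control-based bounds, cut at about 4.8% in these data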;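 note: value is the 4 h activation minus the activation read at time zero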
# Starred values were filed as active, the others as inactive; . = not tested or not shown. Hits are enriched below; roughly 2.8% of the tested compounds scored in any of these assays.
SMILES,PG9 Ab binder,proKLK7 act,PP5 primary,GASC-1 inh,NR1D1 modulator,PP1 counter,proKLK7 act conf,EDANS-DABCYL int
CN(C)c1cccc(/C=C2\CC3(OC(=O)c4ccco4)CCCN2C3)c1 (centres undefined),.,0,.,.,1,.,.,.
CCCCn1c(SCC(=O)Nc2ccc(OC)cc2)nc2ccc(N3CCOCC3)cc2c1=O,0,17*,1,-34,-4,-1,-5,-4
COc1ccc(NS(=O)(=O)c2cccc(NC(=O)C3=NN(c4ccccc4)C(=O)CC3)c2)cc1,-2,1,6,-7,-1,1,.,.
CCC(=O)Nc1cccc(C2=NOC3(C2)C[C@@H](C(N)=O)N(C(=O)c2ccccc2C(=O)c2ccccc2)C3)c1 (some centres undefined),1,0,-2,1,6,4,.,.
CCc1cc2c(=O)c(-c3nc4ccccc4n3C)coc2c(CN2CCCCC2)c1O,0,13*,.,-6,-1,.,7,8.8*
CCOC(=O)CNC(=O)CSc1nnc(-c2ccccc2)n1CC,.,1,.,.,-1,.,.,.
COC(=O)[C@]1(C#N)CC(=O)N(C(C)C)[C@@H]1c1ccccc1,.,0,.,.,0,.,.,.
CN1C(=O)c2ccc(N3CCCC3)cc2C1=O,-5,-34,1,-3,2,-2,.,.
CC(=O)c1ccc(-c2ccc(C(=O)N(C)Cc3nc4ccccc4c(=O)[nH]3)o2)cc1,0,26*,2,-8,-4,4,-2,-12
COC(=O)CSc1[nH]c2ccc(Br)cc2c1[N+](=O)[O-],-3,0,0,31,-3,-1,.,.
CCOC(=O)CC[C@H]1CC[C@]2(CCCN(C(=O)c3ccccc3)C2)O1,.,0,.,.,-3,.,.,.
COC(=O)C1CN(Cc2ccc(OC)cc2)CCS(=O)(=O)N1Cc1ccc(Cl)cc1 (centres undefined),.,0,.,.,-3,.,.,.
CC1C2CC(CC1(C)C)N(C(=O)Nc1ccc3nccnc3c1)C2 (centres undefined),0,18*,-2,1,-3,-1,-1,-1
Cc1coc2cc3oc(=O)c(CC(=O)N(C)CC(=O)O)c(C)c3cc12,2,13*,-1,-2,-2,-4,14*,17*
CC1=C(C#N)C(c2cccnc2)C2=C(CC(c3ccc(Cl)cc3)CC2=O)N1 (centres undefined),0,13*,2,2,7,2,2,9.2*
O=c1oc2c(CN3CCOCC3)c(O)ccc2c2c1CCCC2,3,52*,2,-10,7,0,69*,64*
CCn1c(COc2ccc(C)cc2)nnc1SCc1cccc(C(F)(F)F)c1,.,0,.,.,-1,.,.,.
CCCN1CCN(C(=S)Nc2ccc3nc(N4CCN(CC)CC4)cc(C)c3c2)CC1,-1,20*,4,5,4,-4,4,6.5*
CC(=O)Nc1nc2n(n1)C(c1ccccc1)C=C(c1ccccc1)N2 (centres undefined),.,.,-1,2,.,-2,.,.
O=S1(=O)CCN2C=C(Br)C=C(Br)C2=N1,-1,0,3,-2,-2,-2,.,.
O=C(Nc1ccc(F)cc1F)c1cc(-c2ccc(Cl)cc2)nc2ccccc12,.,0,.,.,5,.,.,.
Cc1ccccc1N(C)C(=O)Cn1nnc(-c2ccccc2F)n1,.,0,.,.,6,.,.,.
